The structures appear in SMILES notation.

The term inhibition denotes the change of the read-out against control, counted positive when it falls.

The target in test [1] is Protein kinase C gamma type (Homo sapiens) (UniProt P05129). Conditions: at 1 µM.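 Note: each value is an averaged percent inhibition of the enzyme.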
The target in test [2] is T1, Protein kinase C iota type (Homo sapiens) (UniProt P41743).
T1 sequence (whole entry): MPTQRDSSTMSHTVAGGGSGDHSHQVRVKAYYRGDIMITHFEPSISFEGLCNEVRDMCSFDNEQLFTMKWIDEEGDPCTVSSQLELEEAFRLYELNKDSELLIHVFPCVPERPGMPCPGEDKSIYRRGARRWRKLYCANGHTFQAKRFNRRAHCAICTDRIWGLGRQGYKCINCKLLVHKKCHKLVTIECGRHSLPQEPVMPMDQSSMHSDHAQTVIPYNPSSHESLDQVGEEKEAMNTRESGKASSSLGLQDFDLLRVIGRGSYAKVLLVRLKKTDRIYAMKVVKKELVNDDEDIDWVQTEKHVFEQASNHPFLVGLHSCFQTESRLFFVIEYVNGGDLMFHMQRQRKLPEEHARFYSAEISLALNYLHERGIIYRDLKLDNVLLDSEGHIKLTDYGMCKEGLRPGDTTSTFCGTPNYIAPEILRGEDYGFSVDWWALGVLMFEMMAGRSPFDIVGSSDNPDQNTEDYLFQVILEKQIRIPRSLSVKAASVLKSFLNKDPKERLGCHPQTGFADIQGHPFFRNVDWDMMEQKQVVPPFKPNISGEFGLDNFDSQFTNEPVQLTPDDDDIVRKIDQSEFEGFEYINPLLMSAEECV
The note with it: at 0.1 µM.

In test [3] the target is T1, Protein kinase C iota type (Homo sapiens). Conditions: at 1 µM.
In test [4] the target is Protein kinase C theta type (Homo sapiens) (UniProt Q04759). The note with it: at 0.1 µM.
Protein kinase C theta type (Homo sapiens), sequence (Q04759 whole entry, looked up): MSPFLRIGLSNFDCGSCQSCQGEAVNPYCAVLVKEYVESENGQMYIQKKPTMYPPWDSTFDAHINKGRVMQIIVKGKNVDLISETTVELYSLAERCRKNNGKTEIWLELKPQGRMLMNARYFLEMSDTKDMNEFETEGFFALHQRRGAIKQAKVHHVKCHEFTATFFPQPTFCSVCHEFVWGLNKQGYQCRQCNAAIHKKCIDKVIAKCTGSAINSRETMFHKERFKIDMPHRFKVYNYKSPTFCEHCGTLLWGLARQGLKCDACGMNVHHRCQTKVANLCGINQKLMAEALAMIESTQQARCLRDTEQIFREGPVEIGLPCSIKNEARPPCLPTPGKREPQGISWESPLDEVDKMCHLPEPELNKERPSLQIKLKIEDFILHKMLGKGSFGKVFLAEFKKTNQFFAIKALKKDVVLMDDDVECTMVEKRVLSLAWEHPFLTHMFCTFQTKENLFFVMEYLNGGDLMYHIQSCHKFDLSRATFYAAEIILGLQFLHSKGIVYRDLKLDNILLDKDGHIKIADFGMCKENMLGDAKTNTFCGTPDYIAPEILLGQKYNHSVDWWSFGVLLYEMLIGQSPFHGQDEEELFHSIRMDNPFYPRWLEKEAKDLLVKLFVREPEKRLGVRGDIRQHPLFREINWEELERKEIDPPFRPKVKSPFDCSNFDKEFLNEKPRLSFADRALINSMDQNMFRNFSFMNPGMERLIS
The target is the same in test [5]. Conditions: at 1 µM.
In test [6] the target is Protein kinase C beta type (Homo sapiens) (UniProt P05771). The note with it: at 0.1 µM.
Protein kinase C beta type (Homo sapiens), sequence (P05771 2-671 limits assumed): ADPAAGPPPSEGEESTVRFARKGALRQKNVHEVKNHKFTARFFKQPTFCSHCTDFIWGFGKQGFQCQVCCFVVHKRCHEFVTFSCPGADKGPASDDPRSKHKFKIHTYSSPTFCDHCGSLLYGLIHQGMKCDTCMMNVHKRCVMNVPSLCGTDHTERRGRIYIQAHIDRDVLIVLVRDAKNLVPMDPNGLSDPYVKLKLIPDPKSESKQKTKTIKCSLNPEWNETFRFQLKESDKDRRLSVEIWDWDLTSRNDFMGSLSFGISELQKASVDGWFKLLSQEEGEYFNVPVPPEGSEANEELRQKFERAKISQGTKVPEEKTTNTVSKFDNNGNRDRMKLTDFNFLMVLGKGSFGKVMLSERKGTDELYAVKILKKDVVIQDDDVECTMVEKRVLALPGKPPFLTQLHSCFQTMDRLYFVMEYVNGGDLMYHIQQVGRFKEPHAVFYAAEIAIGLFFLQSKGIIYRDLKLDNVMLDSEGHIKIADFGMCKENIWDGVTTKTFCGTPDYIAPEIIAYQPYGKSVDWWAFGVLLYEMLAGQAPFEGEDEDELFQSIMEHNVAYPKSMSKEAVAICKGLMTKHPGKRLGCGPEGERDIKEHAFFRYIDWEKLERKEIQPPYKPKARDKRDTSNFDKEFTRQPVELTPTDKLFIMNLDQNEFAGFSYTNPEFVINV
The target is the same in test [7]. Conditions: at 1 µM.
The target of test [8] is T2, Serine/threonine-protein kinase D1 (Homo sapiens) (UniProt Q15139).
T2 sequence (whole entry): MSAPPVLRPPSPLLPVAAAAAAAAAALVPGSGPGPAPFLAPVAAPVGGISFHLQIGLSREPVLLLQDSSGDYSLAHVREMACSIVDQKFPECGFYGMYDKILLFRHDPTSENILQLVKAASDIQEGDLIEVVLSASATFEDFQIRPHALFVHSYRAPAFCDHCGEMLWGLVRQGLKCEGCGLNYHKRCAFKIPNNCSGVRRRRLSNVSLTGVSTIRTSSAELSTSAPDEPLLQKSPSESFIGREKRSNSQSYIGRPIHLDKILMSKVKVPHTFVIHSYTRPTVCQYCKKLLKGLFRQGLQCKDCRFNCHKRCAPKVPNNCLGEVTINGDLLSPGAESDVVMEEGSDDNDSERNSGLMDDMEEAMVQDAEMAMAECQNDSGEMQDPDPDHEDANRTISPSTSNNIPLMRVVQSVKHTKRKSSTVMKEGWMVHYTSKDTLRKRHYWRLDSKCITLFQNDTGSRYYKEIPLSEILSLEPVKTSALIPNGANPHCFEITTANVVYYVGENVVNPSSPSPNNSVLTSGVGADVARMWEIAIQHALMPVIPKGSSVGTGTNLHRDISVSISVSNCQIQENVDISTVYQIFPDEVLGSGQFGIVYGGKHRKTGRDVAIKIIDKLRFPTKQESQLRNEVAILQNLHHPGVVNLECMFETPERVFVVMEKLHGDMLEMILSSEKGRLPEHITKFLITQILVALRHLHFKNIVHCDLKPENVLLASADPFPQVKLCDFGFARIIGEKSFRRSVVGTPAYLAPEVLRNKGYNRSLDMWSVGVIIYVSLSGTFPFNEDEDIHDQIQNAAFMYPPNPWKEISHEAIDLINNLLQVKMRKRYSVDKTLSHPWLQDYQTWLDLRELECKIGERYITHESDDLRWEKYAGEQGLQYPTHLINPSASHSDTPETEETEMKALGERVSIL
The note with it: at 0.1 µM.

For test [9], the target named is T2, Serine/threonine-protein kinase D1 (Homo sapiens). The note with it: at 1 µM.
The target of test [10] is T3, Serine/threonine-protein kinase D2 (Homo sapiens) (UniProt Q9BZL6).
T3 sequence (whole entry): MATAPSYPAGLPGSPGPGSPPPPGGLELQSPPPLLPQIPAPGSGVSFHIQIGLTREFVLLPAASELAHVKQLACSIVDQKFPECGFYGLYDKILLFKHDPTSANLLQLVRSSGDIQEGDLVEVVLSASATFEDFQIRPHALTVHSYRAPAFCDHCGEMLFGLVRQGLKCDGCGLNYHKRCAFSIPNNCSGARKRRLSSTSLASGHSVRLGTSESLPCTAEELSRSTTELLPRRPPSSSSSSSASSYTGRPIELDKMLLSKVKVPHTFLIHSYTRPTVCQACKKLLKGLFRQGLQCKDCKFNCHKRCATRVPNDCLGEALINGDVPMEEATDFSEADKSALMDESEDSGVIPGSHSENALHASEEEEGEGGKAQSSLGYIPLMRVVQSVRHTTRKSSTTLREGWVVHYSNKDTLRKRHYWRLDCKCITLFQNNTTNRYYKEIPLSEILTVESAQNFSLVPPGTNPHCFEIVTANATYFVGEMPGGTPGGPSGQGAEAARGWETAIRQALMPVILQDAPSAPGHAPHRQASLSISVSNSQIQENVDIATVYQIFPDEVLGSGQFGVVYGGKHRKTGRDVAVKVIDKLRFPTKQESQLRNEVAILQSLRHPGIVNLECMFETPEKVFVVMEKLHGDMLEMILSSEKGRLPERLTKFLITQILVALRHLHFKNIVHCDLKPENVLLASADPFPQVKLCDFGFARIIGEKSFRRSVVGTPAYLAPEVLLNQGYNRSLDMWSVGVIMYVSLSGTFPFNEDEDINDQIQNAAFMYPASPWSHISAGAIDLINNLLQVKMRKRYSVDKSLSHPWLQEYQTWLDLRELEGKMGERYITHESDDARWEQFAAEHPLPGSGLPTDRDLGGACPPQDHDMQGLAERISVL
The note with it: at 0.1 µM.

The target of test [11] is T3, Serine/threonine-protein kinase D2 (Homo sapiens). Conditions: at 1 µM.
Test [12] addresses T4, Serine/threonine-protein kinase D3 (Homo sapiens) (UniProt O94806).
T4 sequence (whole entry): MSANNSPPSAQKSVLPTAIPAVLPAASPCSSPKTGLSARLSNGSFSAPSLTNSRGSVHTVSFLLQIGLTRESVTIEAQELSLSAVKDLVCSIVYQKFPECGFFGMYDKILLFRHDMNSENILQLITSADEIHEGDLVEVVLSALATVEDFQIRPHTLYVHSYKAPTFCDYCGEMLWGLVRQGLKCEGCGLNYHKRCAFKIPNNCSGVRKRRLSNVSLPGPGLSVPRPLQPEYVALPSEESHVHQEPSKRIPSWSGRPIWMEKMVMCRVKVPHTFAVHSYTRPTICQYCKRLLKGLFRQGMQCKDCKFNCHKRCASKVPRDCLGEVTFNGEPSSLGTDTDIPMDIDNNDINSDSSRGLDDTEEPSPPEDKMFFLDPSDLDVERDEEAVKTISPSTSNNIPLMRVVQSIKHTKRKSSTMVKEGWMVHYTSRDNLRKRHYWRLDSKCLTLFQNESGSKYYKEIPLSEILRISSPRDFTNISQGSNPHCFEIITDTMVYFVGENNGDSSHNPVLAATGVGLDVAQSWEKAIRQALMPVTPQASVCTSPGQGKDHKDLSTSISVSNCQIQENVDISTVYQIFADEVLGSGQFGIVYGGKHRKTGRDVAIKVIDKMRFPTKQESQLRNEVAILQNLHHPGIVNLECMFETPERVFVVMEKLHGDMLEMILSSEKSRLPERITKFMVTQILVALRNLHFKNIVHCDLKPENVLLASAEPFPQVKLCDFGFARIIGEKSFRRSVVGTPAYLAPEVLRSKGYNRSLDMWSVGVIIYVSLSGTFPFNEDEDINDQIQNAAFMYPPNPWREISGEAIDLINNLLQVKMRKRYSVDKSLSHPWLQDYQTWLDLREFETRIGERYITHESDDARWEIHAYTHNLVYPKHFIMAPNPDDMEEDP
The note with it: at 0.1 µM.

Test [13] has as its target T4, Serine/threonine-protein kinase D3 (Homo sapiens). Conditions: at 1 µM.
The target of test [14] is T5, cGMP-dependent protein kinase 1 (Homo sapiens) (UniProt Q13976).
T5 sequence (whole entry): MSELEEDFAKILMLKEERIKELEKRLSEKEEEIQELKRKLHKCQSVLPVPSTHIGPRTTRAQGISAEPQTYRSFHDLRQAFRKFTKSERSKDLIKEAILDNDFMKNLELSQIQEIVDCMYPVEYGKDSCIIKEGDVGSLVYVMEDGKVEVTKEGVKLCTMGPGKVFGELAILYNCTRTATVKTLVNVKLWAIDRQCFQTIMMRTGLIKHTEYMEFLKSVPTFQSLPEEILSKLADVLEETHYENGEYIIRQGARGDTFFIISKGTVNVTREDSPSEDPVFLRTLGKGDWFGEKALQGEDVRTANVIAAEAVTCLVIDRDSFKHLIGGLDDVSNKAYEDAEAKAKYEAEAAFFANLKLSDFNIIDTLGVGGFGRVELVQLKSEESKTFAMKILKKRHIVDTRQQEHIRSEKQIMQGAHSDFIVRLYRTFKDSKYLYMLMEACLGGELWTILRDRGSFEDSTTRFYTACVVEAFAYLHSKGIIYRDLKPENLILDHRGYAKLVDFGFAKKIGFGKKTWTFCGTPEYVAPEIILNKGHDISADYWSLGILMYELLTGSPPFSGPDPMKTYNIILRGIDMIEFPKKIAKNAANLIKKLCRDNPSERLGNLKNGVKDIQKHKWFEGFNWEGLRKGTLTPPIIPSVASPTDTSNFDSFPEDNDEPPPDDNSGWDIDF
The note with it: at 0.1 µM.

In test [15] the target is T5, cGMP-dependent protein kinase 1 (Homo sapiens). The note with it: at 1 µM.
Test [16] concerns the target T6, cGMP-dependent protein kinase 2 (Homo sapiens) (UniProt Q13237).
T6 sequence (whole entry): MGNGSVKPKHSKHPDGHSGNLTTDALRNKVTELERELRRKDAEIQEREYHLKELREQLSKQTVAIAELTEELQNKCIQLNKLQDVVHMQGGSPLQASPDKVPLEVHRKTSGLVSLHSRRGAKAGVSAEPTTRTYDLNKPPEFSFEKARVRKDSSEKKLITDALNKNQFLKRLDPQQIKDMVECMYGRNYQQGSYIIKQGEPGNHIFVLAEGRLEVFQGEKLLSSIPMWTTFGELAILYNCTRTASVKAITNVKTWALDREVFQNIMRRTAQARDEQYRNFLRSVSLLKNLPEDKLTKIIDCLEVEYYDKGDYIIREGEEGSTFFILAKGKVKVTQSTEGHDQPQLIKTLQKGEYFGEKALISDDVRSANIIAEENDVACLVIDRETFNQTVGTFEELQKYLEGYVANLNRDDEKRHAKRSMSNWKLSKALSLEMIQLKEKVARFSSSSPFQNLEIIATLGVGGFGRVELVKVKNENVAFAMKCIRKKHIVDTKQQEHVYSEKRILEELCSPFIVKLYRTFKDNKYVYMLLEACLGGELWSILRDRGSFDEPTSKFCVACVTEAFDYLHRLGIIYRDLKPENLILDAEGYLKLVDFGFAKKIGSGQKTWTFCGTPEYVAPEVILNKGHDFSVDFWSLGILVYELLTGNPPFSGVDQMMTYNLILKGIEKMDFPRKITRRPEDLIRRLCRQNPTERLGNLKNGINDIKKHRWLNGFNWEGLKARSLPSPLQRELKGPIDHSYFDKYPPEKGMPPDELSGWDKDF
Conditions: at 0.1 µM.

Test [17] has as its target T6, cGMP-dependent protein kinase 2 (Homo sapiens). The note with it: at 1 µM.
The target in test [18] is T7, cAMP-dependent protein kinase catalytic subunit PRKX (Homo sapiens) (UniProt P51817).
T7 sequence (whole entry): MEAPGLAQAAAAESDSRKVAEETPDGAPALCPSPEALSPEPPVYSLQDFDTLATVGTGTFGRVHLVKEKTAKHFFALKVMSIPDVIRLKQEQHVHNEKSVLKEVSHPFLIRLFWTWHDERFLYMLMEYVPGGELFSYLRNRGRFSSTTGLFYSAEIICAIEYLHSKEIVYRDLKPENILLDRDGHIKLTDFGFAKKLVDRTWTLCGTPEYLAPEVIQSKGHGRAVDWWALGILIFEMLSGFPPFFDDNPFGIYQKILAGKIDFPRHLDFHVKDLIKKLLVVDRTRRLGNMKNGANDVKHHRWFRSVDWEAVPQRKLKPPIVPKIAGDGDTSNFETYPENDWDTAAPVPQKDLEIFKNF
The note with it: at 0.1 µM.

In test [19] the target is T7, cAMP-dependent protein kinase catalytic subunit PRKX (Homo sapiens). The note with it: at 1 µM.
For test [20], the target named is Rho-associated protein kinase 1 (Homo sapiens) (UniProt Q13464). Conditions: at 0.1 µM.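 Note: values are mean percent inhibition of ROCK1.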
Rho-associated protein kinase 1 (Homo sapiens), sequence (Q13464 2-1354 limits assumed): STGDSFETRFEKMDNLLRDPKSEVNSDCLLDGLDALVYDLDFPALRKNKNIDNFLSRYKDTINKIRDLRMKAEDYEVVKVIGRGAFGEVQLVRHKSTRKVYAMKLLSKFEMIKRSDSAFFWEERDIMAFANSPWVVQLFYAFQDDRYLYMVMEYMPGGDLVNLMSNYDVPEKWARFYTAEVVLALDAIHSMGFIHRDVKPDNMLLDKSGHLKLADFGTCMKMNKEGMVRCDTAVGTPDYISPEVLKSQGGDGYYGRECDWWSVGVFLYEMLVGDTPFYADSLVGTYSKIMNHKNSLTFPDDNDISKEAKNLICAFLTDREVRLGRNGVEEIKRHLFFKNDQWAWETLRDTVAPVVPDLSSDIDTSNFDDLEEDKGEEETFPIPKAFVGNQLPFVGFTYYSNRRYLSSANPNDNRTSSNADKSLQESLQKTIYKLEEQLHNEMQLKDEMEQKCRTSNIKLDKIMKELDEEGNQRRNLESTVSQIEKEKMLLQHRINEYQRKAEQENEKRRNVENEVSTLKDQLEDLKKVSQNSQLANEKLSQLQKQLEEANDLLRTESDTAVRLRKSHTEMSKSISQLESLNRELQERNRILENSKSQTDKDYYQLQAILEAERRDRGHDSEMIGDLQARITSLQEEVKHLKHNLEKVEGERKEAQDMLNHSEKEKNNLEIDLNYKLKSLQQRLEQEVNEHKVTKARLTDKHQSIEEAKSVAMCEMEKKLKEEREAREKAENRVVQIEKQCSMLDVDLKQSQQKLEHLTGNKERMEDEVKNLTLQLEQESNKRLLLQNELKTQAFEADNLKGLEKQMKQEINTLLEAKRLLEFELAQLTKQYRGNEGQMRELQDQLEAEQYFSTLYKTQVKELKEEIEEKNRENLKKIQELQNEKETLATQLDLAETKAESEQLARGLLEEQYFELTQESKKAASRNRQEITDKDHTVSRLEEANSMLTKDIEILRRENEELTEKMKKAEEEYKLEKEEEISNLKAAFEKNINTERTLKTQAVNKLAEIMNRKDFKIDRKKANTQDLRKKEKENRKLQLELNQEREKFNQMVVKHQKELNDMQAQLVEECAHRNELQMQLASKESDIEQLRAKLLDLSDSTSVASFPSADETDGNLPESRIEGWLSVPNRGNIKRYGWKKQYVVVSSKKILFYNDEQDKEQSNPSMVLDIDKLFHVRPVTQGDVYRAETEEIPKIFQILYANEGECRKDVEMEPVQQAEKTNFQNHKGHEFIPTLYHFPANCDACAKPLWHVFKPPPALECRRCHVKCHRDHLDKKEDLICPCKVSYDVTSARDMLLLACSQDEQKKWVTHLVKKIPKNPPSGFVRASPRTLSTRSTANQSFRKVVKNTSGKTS

On to `CCNC(=O)O[C@H]1CN[C@H](C#Cc2cc3ncnc(Nc4ccc(OCc5cccc(F)c5)c(Cl)c4)c3s2)C1`, for which the inhibition in test [1] is 3.31%; in test [2] it was 1.37%; in [3], 3.17%; in test [4] it was 1.01%; in test [5], 0.75%; in test [6], -0.74%. The inhibition in [7] worked out at 0.7%; in [8], 2.66%; in [9] it was 4.66%; in test [10], 2.15%; in test [11], 3.71%; in test [12] it was 2.4%. For the same compound, the inhibition in [13] is 3.78%; in [14], 2.33%; in test [15] it was 3.36%; in test [16] it was -0.03%; in test [17], 2.81%; in test [18], -0.14%. Besides, the inhibition was -0.33% in test [19] and 0.96% in test [20].

`O=C(O[C@H]1CN[C@H](C#Cc2cc3ncnc(Nc4ccc(Cc5ccccc5)cc4)c3s2)C1)N1CCOCC1`: the inhibition in test [1] came out at 3.28%; in [2] it was 2.08%; in test [3], 2.38%; in [4], 1.84%; in test [5] it was 2.2%; in [6] it was 2.68%. The inhibition was 4.05% in test [7]; 2.54% in [8]; 3.43% in [9]; 3.17% in [10]; 1.56% in test [11]; 1.99% in test [12]. Also, the inhibition worked out at 1.5% in test [13]; 3.46% in [14]; 3.85% in test [15]; 4.54% in [16]; 3.68% in test [17]; 3.27% in test [18]. The inhibition amounted to 3.94% in test [19] and 2.02% in test [20].

Source of the values: ChEMBL document CHEMBL1961873, “Compounds: GSK PKIS; Assays: Nanosyn kinase panel” (2012).
